A selection: hits, their analogues and other compounds. The true share with any hit is near 1%.
Plk1 PBD FP – blocks phosphopeptide binding to human Plk1 polo box domain. inhibition, %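 (tested at about 20 µM)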. Plk1 PBD phosphopeptide binding, fluorescence polarization. hit rate 0.13% among 97,000. P53350; in the data active = inhibition above about 34%, passing the limit was not always enough
PLK1 kinase inh – inhibitors of human PLK1 kinase; inhibition, % at 10 µM; hit rate 0.53% among 97,000; P53350; recombinant PLK1 kinase, TR-FRET peptide phosphorylation;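 active = inhibition of 50% or more in the single-concentration screen; inactive = inhibition below 50%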
sEH inh – soluble epoxide hydrolase (human) inhibition; P34913; recombinant human sEH enzymatic activity assay; inhibition, % at 2 µM; hit rate 0.34% among 91,000; AID 707; in the data active = inhibition above about 80%
Target sequence (P34913 whole entry, looked up): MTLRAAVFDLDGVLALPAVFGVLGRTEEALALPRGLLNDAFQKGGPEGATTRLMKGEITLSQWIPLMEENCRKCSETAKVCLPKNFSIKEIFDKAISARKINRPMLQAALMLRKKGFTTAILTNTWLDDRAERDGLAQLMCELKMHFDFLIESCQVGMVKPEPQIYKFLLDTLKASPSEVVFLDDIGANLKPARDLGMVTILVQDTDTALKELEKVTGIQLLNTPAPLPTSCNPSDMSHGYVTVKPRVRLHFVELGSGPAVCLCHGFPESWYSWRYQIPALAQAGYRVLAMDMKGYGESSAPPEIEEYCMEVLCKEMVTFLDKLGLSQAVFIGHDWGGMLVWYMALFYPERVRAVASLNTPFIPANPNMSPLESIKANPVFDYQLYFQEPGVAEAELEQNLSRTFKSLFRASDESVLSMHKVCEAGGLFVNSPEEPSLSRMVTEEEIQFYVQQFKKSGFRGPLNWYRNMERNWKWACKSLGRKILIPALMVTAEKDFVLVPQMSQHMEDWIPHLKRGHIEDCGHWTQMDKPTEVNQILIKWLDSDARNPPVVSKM
EphB4 ephrin blk – blocks human EphB4 binding to ephrin-B2 | AID 720 | inhibition, % at 7 µM | hit rate 0.15% among 97,000 | EphB4 LBD / TNYL-RAW-Alexa532 peptide, fluorescence polarization | P54760;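 active = inhibition above the screen-wide mean inhibition plus 3 SD, cut at about 15% in these data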
sEH activator – activators of human soluble epoxide hydrolase. purified human sEH enzymatic activity, activator screen. activation, % at 2 µM. hit rate 0.04% among 91,000; in the data active = activation above about 37%
A number is an active result; [ ] = dose if it differs, or a comment.

Cc1ccccc1Nc1c(N)c(=O)oc2ccccc12 was read as Plk1 PBD FP inactive, PLK1 kinase inh inactive, sEH inh inactive, EphB4 ephrin blk inactive and sEH activator inactive.
For COc1ccc(-c2cnc(OC(C)(C)C)nc2OC(C)(C)C)cc1OC the results were Plk1 PBD FP inactive, PLK1 kinase inh inactive, sEH inh inactive, EphB4 ephrin blk inactive and sEH activator inactive.
COc1ccc(C2CCCN2C(=O)Nc2ccc(Cl)cc2)cc1OC (stereo unspecified) was read as Plk1 PBD FP inactive, PLK1 kinase inh inactive, sEH inh 95, EphB4 ephrin blk inactive and sEH activator inactive.
COC(=O)c1[nH]c2cc(OC)ccc2c1N was read as Plk1 PBD FP inactive, PLK1 kinase inh inactive, sEH inh inactive, EphB4 ephrin blk inactive and sEH activator inactive.
For CCC(C)NS(=O)(=O)c1ccc(NC(=O)c2c(-c3ccccc3)noc2C)cc1 (stereo unspecified) the results were Plk1 PBD FP inactive, PLK1 kinase inh inactive, sEH inh inactive, EphB4 ephrin blk inactive and sEH activator inactive.
For Cc1onc(-c2ccccc2)c1C(=O)Nc1ccc(S(=O)(=O)NC2=NCCCCC2)cc1 the results were Plk1 PBD FP inactive, PLK1 kinase inh inactive, sEH inh inactive, EphB4 ephrin blk 20 and sEH activator inactive.
For Cc1ccc(C(=O)NCCn2cc(SCC(=O)Nc3cc(C)on3)c3ccccc32)cc1 the results were Plk1 PBD FP inactive, PLK1 kinase inh 62 and EphB4 ephrin blk inactive.
`CCCCCSc1nnc2c(n1)OC(C)N(C(C)=O)c1ccccc1-2` (stereo unspecified) gave Plk1 PBD FP inactive, PLK1 kinase inh 57 and EphB4 ephrin blk inactive.
O=C(N/N=C/c1cccc(O)c1)c1csc2ccccc12 was read as Plk1 PBD FP inactive, PLK1 kinase inh inactive, sEH inh 84, EphB4 ephrin blk inactive and sEH activator inactive.
O=C(Nc1ccc(Cl)cc1)NC1CCCCC1 was read as Plk1 PBD FP inactive, PLK1 kinase inh inactive and EphB4 ephrin blk inactive.
`COCCNC(=O)C(OC(=O)c1cc2oc(C)cc2n1C)C(C)C` (stereo unspecified) gave Plk1 PBD FP inactive, PLK1 kinase inh inactive, sEH inh inactive, EphB4 ephrin blk inactive and sEH activator inactive.
For CCCSc1nnc2c(n1)OC(c1cccn1C)N(C(C)=O)c1ccccc1-2 (stereo unspecified) the results were Plk1 PBD FP inactive, PLK1 kinase inh inactive, sEH inh inactive, EphB4 ephrin blk inactive and sEH activator inactive.
For COc1cc(-c2nnc(SCC(=O)/C(C#N)=C(\C)N)o2)cc(OC)c1OC the results were Plk1 PBD FP inactive, PLK1 kinase inh inactive, sEH inh inactive, EphB4 ephrin blk inactive and sEH activator inactive.
For C=CCn1c(SCCC)nc(O)cc1=O the results were Plk1 PBD FP inactive, PLK1 kinase inh inactive, sEH inh inactive, EphB4 ephrin blk inactive and sEH activator inactive.
`Cc1cc(C(=O)CN2C(=O)NC(c3ccccc3)(c3ccccc3)C2=O)c(C)n1Cc1ccccc1` gave Plk1 PBD FP inactive, PLK1 kinase inh inactive, sEH inh inactive, EphB4 ephrin blk 20 and sEH activator inactive.
O=C(c1ccc(COc2ccccc2Cl)o1)N1CCN(Cc2ccc3c(c2)OCO3)CC1 was read as Plk1 PBD FP inactive, PLK1 kinase inh inactive and EphB4 ephrin blk 18.
COc1ccc(N=CC2=C(Nc3ccc(OC)cc3)c3c(C)nn(-c4ccccn4)c3CC2)cc1 was read as Plk1 PBD FP inactive, PLK1 kinase inh inactive, sEH inh inactive, EphB4 ephrin blk 25 and sEH activator inactive.
`CCc1ccc(NC(=O)Nc2ccc3c(c2)N(C)C(=O)CS3)cc1` gave Plk1 PBD FP inactive, PLK1 kinase inh inactive, sEH inh 91, EphB4 ephrin blk inactive and sEH activator inactive.
Screening O=C(CSCc1ccc(F)cc1)NCc1ccco1 returned Plk1 PBD FP inactive, PLK1 kinase inh inactive, sEH inh inactive, EphB4 ephrin blk inactive and sEH activator inactive.
For O=C(NCc1ccccc1Cl)c1ccc(Cn2cc(C(F)(F)F)ccc2=O)cc1 the results were Plk1 PBD FP inactive, PLK1 kinase inh inactive, sEH inh 88, EphB4 ephrin blk inactive and sEH activator inactive.
Screening Cc1cc(C(=O)CN2C(=O)NC3(CCCCC3)C2=O)c(C)n1Cc1ccc2c(c1)OCO2 returned Plk1 PBD FP inactive, PLK1 kinase inh inactive, sEH inh inactive, EphB4 ephrin blk inactive and sEH activator inactive.
Cc1c(/C=N\NC(=O)c2csc3ccccc23)cnn1C was read as Plk1 PBD FP inactive, PLK1 kinase inh inactive, sEH inh inactive, EphB4 ephrin blk inactive and sEH activator inactive.
Screening COc1ccc(OC)c(S(=O)(=O)NC(C)(C)C)c1 returned Plk1 PBD FP inactive, PLK1 kinase inh inactive, sEH inh inactive, EphB4 ephrin blk inactive and sEH activator inactive.
Screening O=C(Nc1ccc2c(c1)nc1n2CCN(C2CCCCC2)C1)NC1CCCCC1 returned Plk1 PBD FP inactive, PLK1 kinase inh inactive, sEH inh 89, EphB4 ephrin blk inactive and sEH activator inactive.
CC(C)Sc1nnc(-c2c[nH]c3ccccc23)n1C was read as Plk1 PBD FP inactive, PLK1 kinase inh 64 and EphB4 ephrin blk inactive.
For COC(=O)c1c(NC(=O)C2(C)Cc3ccccc3C(=O)O2)sc2c1CCCC2 (stereo unspecified) the results were Plk1 PBD FP inactive, PLK1 kinase inh inactive, sEH inh inactive, EphB4 ephrin blk inactive and sEH activator inactive.
Screening CCOC(=O)CSC(C)C(=O)Nc1nnc(C(C)C)s1 (stereo unspecified) returned Plk1 PBD FP inactive, PLK1 kinase inh 64 and EphB4 ephrin blk inactive.
CN(c1ccccc1C(=O)Nc1ccccc1C(=O)NCc1ccco1)S(C)(=O)=O was read as Plk1 PBD FP inactive, PLK1 kinase inh inactive, sEH inh inactive, EphB4 ephrin blk 15 and sEH activator inactive.
`O=C(O)CCC(=O)c1ccc2c(c1)OCCO2` gave Plk1 PBD FP inactive, PLK1 kinase inh 66 and EphB4 ephrin blk inactive.
`N#Cc1ncc(C(F)(F)F)cc1Sc1ccc(N)cc1` gave Plk1 PBD FP inactive, PLK1 kinase inh inactive, sEH inh inactive, EphB4 ephrin blk 16 and sEH activator inactive.
For CC1CCN(CCc2nc3cc(NC(=O)NC4CCCCC4)ccc3n2C)CC1 the results were Plk1 PBD FP inactive, PLK1 kinase inh inactive, sEH inh inactive, EphB4 ephrin blk inactive and sEH activator inactive.
Screening O=C(Nc1cccc(C(F)(F)F)c1)NC1CCCCC1 returned Plk1 PBD FP inactive, PLK1 kinase inh inactive, sEH inh 94, EphB4 ephrin blk inactive and sEH activator inactive.
Screening C=CCN1C(=O)CSc2ccc(C(=O)NCCC3=CCCCC3)cc21 returned Plk1 PBD FP inactive, PLK1 kinase inh inactive, sEH inh 89, EphB4 ephrin blk inactive and sEH activator inactive.
For CCCCOc1cccc(/C=N/NC(=O)c2csc(C)c2C)c1 the results were Plk1 PBD FP inactive, PLK1 kinase inh inactive, sEH inh 82, EphB4 ephrin blk inactive and sEH activator inactive.
COc1ccc(NC(=S)NCc2ccco2)c(OC)c1 was read as Plk1 PBD FP inactive, PLK1 kinase inh inactive, sEH inh inactive, EphB4 ephrin blk inactive and sEH activator inactive.
`CCN(CCCNC(=O)CCCCn1c(=O)[nH]c2ccccc2c1=O)c1ccccc1` gave Plk1 PBD FP inactive, PLK1 kinase inh inactive, sEH inh 80, EphB4 ephrin blk inactive and sEH activator inactive.

Screening data from PubChem BioAssay.
